Source: PubChem BioAssay AID686971 (National Center for Advancing Translational Sciences (NCATS), 2013)
In all, about 360,000 compounds went through this assay and about 7,500 (2.1%) were called active. Entries that show only a call come without a potency. About 8% were inconclusive and are not listed. Calls come from the whole dose curve; as a rule, active = well fitted cell-killing curve with a large enough effect; inconclusive = small, poorly fitted or top-dose-only effect, or effect the other way, or another doubt; inactive = no such curve, though single readings can be large or run the other way. This excerpt belongs to a sample that is enriched for actives.

Assay: qHTS for induction of synthetic lethality in tumor cells producing 2HG: qHTS for the HT-1080-IDH1KD cell line
Details: HT-1080 IDH1 knockdown viability, ATP luminescence, 48 h; series mostly up to 46.1 µM
Outline: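 % activity derives from luminescence (CellTiter-Glo), normalised to DMSO and no-cell wells. HT-1080-IDH1KD cells, 750/well, had 48 h compound exposure at 37 °C.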
Potency is the fitted concentration of half-maximal effect.

Q: Which Potency does the source give for `CS(=O)(=O)N1CCCCC1c1cc(C(=O)NCc2ccccc2)no1` (stereo not drawn) here?
A: The Potency was “inactive”.

Q: Which Potency does the source give for `O=C(CNC(=O)c1cccs1)N/N=C/c1cccc(Br)c1` here?
A: Its Potency is “inactive”.

Q: Which Potency does the source give for `CCCNC(=O)C1(C)CCCN(C(=O)c2oc3ccccc3c2C)C1` (stereo not drawn) here?
A: Its Potency is “inactive”.

Q: Which Potency does the source give for `CC(=O)c1ccc(Oc2cc(C)nc(-n3nc(C)cc3C)n2)cc1` here?
A: Its Potency is 4.61 µM (active).

Q: For `COc1cc(CCN=Cc2ccccc2O)c([N+](=O)[O-])cc1OC`, which Potency is on record?
A: Its Potency is “inactive”.

Q: Which Potency does the source give for `CC(C)OC(=O)c1ccc(NCc2cc(O)ccc2O)cc1Cl` here?
A: The Potency was 23.1 µM (active).

Q: For `Cc1nc(-c2ccc(Cl)cc2)sc1C(=O)NN`, which Potency is on record?
A: Its Potency is 10.3 µM (active).

Q: With `Cc1cc(C)nc(S/C=C/C(=O)c2ccccc2)n1` as the compound, how does the Potency read?
A: The Potency was 3.66 µM (active).

Q: For `COC(=O)c1cn(CC(=O)NCc2cccs2)c2ccccc12`, which Potency is on record?
A: The Potency was “inactive”.

Q: For `CN(C)CCNC(=O)/C(=C/c1cccc([N+](=O)[O-])c1)NC(=O)c1ccccc1`, which Potency is on record?
A: The Potency was “inactive”.

Q: For `CN(Cc1ccc(C(F)(F)F)cc1)C(=O)[C@H]1O[C@@H](n2cnc3c(N)ncnc32)[C@H](O)[C@@H]1O`, which Potency is on record?
A: The Potency was “inactive”.

Q: For `Oc1ccc(N=Nc2nccs2)c(O)c1`, which Potency is on record?
A: Its Potency is 4.11 µM (active).

Q: Which Potency does the source give for `COc1cc(C(O)c2nc(-c3cnn(C)c3)cs2)ccc1F` (stereo not drawn) here?
A: The Potency was “inactive”.

Q: For `O=C(CCC(=O)Nc1ccccc1)N/N=C/c1ccccc1F`, which Potency is on record?
A: The Potency was “inactive”.

Q: For `Cc1ccc(C(=O)Nc2c(-c3ccccc3)[nH][nH]c2=O)cc1`, which Potency is on record?
A: The Potency was “inactive”.

Q: With `CC(=O)NC1=NN(C(C)=O)C(C)(c2ccc(C)cc2)S1` (stereo not drawn) as the compound, how does the Potency read?
A: The Potency was “inactive”.

Q: Which Potency does the source give for `COc1ccc(NC(=O)COC(=O)C2COc3ccccc3O2)cc1` (stereo not drawn) here?
A: Its Potency is “inactive”.

Q: Which Potency does the source give for `Cc1ccc(S(=O)(=O)Oc2ccc(/C=N/NC(=O)c3ccncc3)cc2)cc1` here?
A: Its Potency is “inactive”.

Q: For `CN1CCn2cnc(C(=O)NCC(=O)OC(C)(C)C)c2C1=O`, which Potency is on record?
A: The Potency was “inactive”.

Q: Which Potency does the source give for `CCOc1ccc(C(CC(=O)O)NC(=O)Cc2ccccc2)cc1OC` (stereo not drawn) here?
A: Its Potency is “inactive”.

Q: With `Cc1cccc(C(=O)OCC(=O)Nc2sccc2C(N)=O)c1C` as the compound, how does the Potency read?
A: The Potency was “inactive”.

Q: Which Potency does the source give for `CN(C)S(=O)(=O)Oc1ccccc1C(=O)Nc1ccccc1Cl` here?
A: Its Potency is “inactive”.

Q: For `Cc1cccc2cc3c(N)c(C(=O)N4CCCc5ccccc54)sc3nc12`, which Potency is on record?
A: Its Potency is 2.31 µM (active).

Q: For `Cc1ccc(NC(=O)[C@H](Cc2ccccc2)NC(=O)CC[C@H]2O[C@@H](n3ccc(=O)[nH]c3=O)[C@H](O)[C@@H]2O)cc1C`, which Potency is on record?
A: Its Potency is “inactive”.

Q: For `O=C(CNC(=O)N1CC(=O)Nc2ccccc21)Nc1ccc(Br)cc1F`, which Potency is on record?
A: The Potency was “inactive”.

Q: Which Potency does the source give for `Cc1ccccc1NC(=O)Cc1nc(COC(=O)c2ccc(C(F)(F)F)cc2)cs1` here?
A: The Potency was “inactive”.

Q: With `CC(=O)Nc1ccc(CNc2nc(NCCN(C)C)nc3cc(-c4ccccc4)sc23)cc1` as the compound, how does the Potency read?
A: The Potency was 20.6 µM (active).

Q: Which Potency does the source give for `COc1ccc(NC(=O)c2nc(-n3nc(C)cc3C)ccc2Cl)cc1Cl` here?
A: The Potency was “inactive”.

Q: For `NC(=O)N1CCCC1C(=O)Nc1ccc(Cl)c(Cl)c1` (stereo not drawn), which Potency is on record?
A: The Potency was “inactive”.

Q: With `Cc1ccc(Cl)cc1NC(=S)N(CCN(C)C)Cc1cccs1` as the compound, how does the Potency read?
A: Its Potency is “inactive”.

Q: Which Potency does the source give for `COc1ccc(C(=O)NCC(=O)N/N=C/c2ccc([N+](=O)[O-])o2)cc1OC` here?
A: Its Potency is 14.6 µM (active).

Q: With `O=C(NCC(O)c1nc2ccccc2[nH]1)c1ccc(Br)cc1` (stereo not drawn) as the compound, how does the Potency read?
A: The Potency was “inactive”.

Q: With `O=C(Nc1ccon1)c1nc[nH]c1C(=O)NCc1ccccc1` as the compound, how does the Potency read?
A: The Potency was 2.59 µM (active).

Q: With `Cc1cccc(CN2CCN(C3CN(Cc4cn(Cc5ccccc5F)nn4)S(=O)(=O)C3)CC2)c1` (stereo not drawn) as the compound, how does the Potency read?
A: Its Potency is “inactive”.

Q: Which Potency does the source give for `O=C1C(=O)N(CC2COc3ccccc3O2)c2ccccc21` (stereo not drawn) here?
A: Its Potency is “inactive”.

Q: With `COCCNc1ncnc2c1ncn2[C@H]1CN(Cc2ccc(OC)cc2)C[C@@H](CO)O1` as the compound, how does the Potency read?
A: The Potency was “inactive”.

Q: With `Cc1c(/C=N/N2C(=O)C3C4C=CC(C4)C3C2=O)c2ccccc2n1C` (stereo not drawn) as the compound, how does the Potency read?
A: Its Potency is “inactive”.

Q: Which Potency does the source give for `CC1(C)OC(=O)C2=C(C[C@@H](C3CCCC3)O[C@@H]2c2ccc(Cl)cc2)O1` here?
A: The Potency was “inactive”.

Q: With `c1ccc(-c2nnc(N3CCOCC3)c3ccccc23)cc1` as the compound, how does the Potency read?
A: Its Potency is “inactive”.

Q: Which Potency does the source give for `CC(C)C1Cc2[nH][nH]c(=O)c2C(c2ccc(Cl)cc2)O1` (stereo not drawn) here?
A: The Potency was “inactive”.

Q: Which activity, negative = toxicity does the source give for `Cc1ccc2nc(Nc3ccccc3O)nc(-c3ccccc3)c2c1` here?
A: The activity, negative = toxicity was -0.715% [at 9.24 µM] (inactive).

Q: Which Potency does the source give for `Oc1ccccc1C=NC1CCCCC1N=Cc1ccccc1O` (stereo not drawn) here?
A: Its Potency is “inactive”.

Q: Which Potency does the source give for `C[C@H](CO)N1C[C@H](C)[C@H](CN(C)C(=O)c2ccncc2)OCc2ccccc2-c2c(n(C)c3ccccc23)C1=O` here?
A: The Potency was “inactive”.

Q: Which Potency does the source give for `CC(=O)C[C@@H]1OC[C@H](C)N1S(=O)(=O)c1ccc(C)cc1` here?
A: The Potency was “inactive”.

Q: Which Potency does the source give for `COC(=O)c1ccc(NCc2cc(O)ccc2O)cc1` here?
A: The Potency was 20.6 µM (active).

Q: Which Potency does the source give for `O=C(COc1ccc(Br)cc1)OCC(=O)c1ccc[nH]1` here?
A: Its Potency is “inactive”.

Q: Which Potency does the source give for `COc1ccc(CCNS(=O)(=O)c2cccc3cccnc23)cc1OC` here?
A: The Potency was “inactive”.

Q: For `Cc1ccc(-c2ccc(CN3C(C)C(=O)N(Cc4cn(CCC5OCCCO5)nn4)CCS3(=O)=O)cc2)cc1` (stereo not drawn), which Potency is on record?
A: Its Potency is “inactive”.

Q: With `Cc1ccccc1S(=O)(=O)NC(=O)C1(C)CCN1C(=O)C1(c2ccccc2)CCCC1` (stereo not drawn) as the compound, how does the Potency read?
A: Its Potency is “inactive”.

Q: Which Potency does the source give for `Fc1cnc(N2CCOCC2)nc1NCc1ccccc1` here?
A: Its Potency is “inactive”.

Q: With `COc1cccc(-c2cnc(C(O)c3ccccc3OC)[nH]2)c1` (stereo not drawn) as the compound, how does the Potency read?
A: Its Potency is “inactive”.

Q: For `CN(C)C(=O)c1cccc(-c2cnc3c(NC=O)cc(-c4ccc(C(=O)N5CCOCC5)cc4)cn23)c1`, which Potency is on record?
A: The Potency was “inactive”.

Q: With `Cc1cc(=O)oc2cc(OCCC[n+]3ccccc3)ccc12` as the compound, how does the Potency read?
A: The Potency was “inactive”.

Q: For `CNc1cncc(-c2cccc(C(=O)N3CCOCC3)c2)n1`, which Potency is on record?
A: The Potency was “inactive”.

Q: With `OCCN1CCN(c2ncnc3c2ncn3[C@H]2CN(Cc3ccco3)C[C@@H](CO)O2)CC1` as the compound, how does the Potency read?
A: Its Potency is “inactive”.

Q: With `Clc1cccc(-c2nc(NCC3CCCO3)c3ccccc3n2)c1` (stereo not drawn) as the compound, how does the Potency read?
A: Its Potency is “inactive”.

Q: With `S=C(Nc1ccc(Br)cc1Cl)NC1CCN(Cc2ccccc2)CC1` as the compound, how does the Potency read?
A: The Potency was 20.6 µM (active).

Q: Which Potency does the source give for `O=C(OC12CC3CC(CC(C3)C1)C2)c1ccc(NCc2cc(O)ccc2O)cc1` here?
A: Its Potency is 23.1 µM (active).

Q: For `NS(=O)(=O)c1ccc(NC(=O)CSc2nnc3c(n2)[nH]c2ccccc23)cc1`, which Potency is on record?
A: Its Potency is “inactive”.

Q: Which Potency does the source give for `O=C(NCCc1ccc(Cl)cc1)c1cccc(N2CCCC2=O)c1` here?
A: The Potency was “inactive”.

Q: For `O=C(N/N=C/c1ccccc1O)/C(=C/c1ccccc1)CCO`, which Potency is on record?
A: Its Potency is 3.26 µM (active).

Q: For `O=C(Nc1cnn(Cc2ccc(Cl)cc2)c1)C1CCCC1`, which Potency is on record?
A: Its Potency is “inactive”.

Q: For `O=C(COC(=O)c1cccc(Cl)c1Cl)NC1CCCCCC1`, which Potency is on record?
A: The Potency was “inactive”.

Q: Which Potency does the source give for `O=[N+]([O-])/C=C/c1ccc2c(ccn2Cc2ccccc2)c1` here?
A: Its Potency is 16.4 µM (active).

Q: With `O=C(NNC(=O)c1ccc(Cl)cc1Cl)c1cccs1` as the compound, how does the Potency read?
A: The Potency was “inactive”.

Q: For `CCC(=O)N1CCC(C)(C(=O)Nc2cc(OC)c(OC)c(OC)c2)C1` (stereo not drawn), which Potency is on record?
A: The Potency was “inactive”.

Q: For `COC(=O)C[C@H]1C=C[C@H](NC(=O)c2ccc(F)cc2)[C@@H](CO)O1`, which Potency is on record?
A: The Potency was “inactive”.

Q: Which Potency does the source give for `Cc1ccn(CC(=O)NC2CCCN(Cc3ccccc3F)C2)n1` (stereo not drawn) here?
A: Its Potency is “inactive”.
